The results in this text go back to PubChem BioAssay (NCATS).

Test [1] concerns the target Tyrosine-protein kinase Yes (Homo sapiens) (UniProt P07947). Description: qHTS for small molecule inhibitors of Yes1 kinase: Primary Screen (AID 686947). Note: potency is the fitted concentration of half-maximal effect; nearly all actives have a fitted effect of over 60% in size. The essentials: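 Yes1 (4 nM) preincubated 20 min with compound, then 60 min room-temperature reaction with 0.1 mM ATP and 0.3 mg/mL poly(E4Y) in pH 7.5 Tris, 10 mM MgCl2. ADP measured by ADP-Glo luminescence, normalised to enzyme/no-enzyme controls.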

The nature of test [2]: qHTS for small molecule inhibitors of Yes1 kinase: Counter Assay (AID 686950).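 Note: no kinase present so only ADP-Glo detection of a fixed ADP amount is tested; luminescence from ADP-Glo reporting ADP in a fixed ATP and ADP mixture; 0% = DMSO wells with ATP plus ADP and -100% = ATP-only wells without ADP.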 The gist of the method: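 Enzyme-free ADP-Glo interference check: compounds were preincubated 20 min in buffer, then an ATP/ADP mix (0.08 mM ATP, 0.02 mM ADP final) was added for 60 min at room temperature before two-step ADP-Glo luminescence detection.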
(In general: Quantitative high-throughput screening tests each substance at several concentrations.)

Test [3] is described as follows: P-glycoprotein substrates identified in KB-3-1 adenocarcinoma cell line, qHTS therapeutic library screen (AID 1346986). Note: nearly all actives have a fitted effect of over 60% in size.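 Note: potency is the fitted concentration of half-maximal effect; potency is for cytotoxicity meaning loss of cell viability.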 The gist of the method:
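Resistance attributable to P-gp was assessed by comparing AC50 in KB-8-5-11 with parental KB-3-1 and by tariquidar reversal. Cells were exposed 72 h and viability read by CellTiter-Glo.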

A short description of test [4]: P-glycoprotein substrates identified in KB-8-5-11 adenocarcinoma cell line, qHTS therapeutic library screen (AID 1346987). Note: nearly all actives have a fitted effect of over 65% in size. Note: potency is the fitted concentration of half-maximal effect. The essentials:
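KB-8-5-11, a colchicine-selected P-gp-overexpressing KB-3-1 subline, was grown without colchicine for the assay. Cells were seeded at 500 cells/well, dosed in concentration-response and incubated 72 h at 37 degree C, 5% CO2. Viability was read by CellTiter-Glo luminescence.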

The nature of test [5]: Primary qHTS for inhibitors of nuclear receptor binding SET domain protein 2 (NSD2) in an isogenic RCH-ACV NSD2 p.E1099K mutant (9B) (AID 1645876). Note: nearly all actives have a fitted effect of over 70% in size. Note: potency is the fitted concentration of half-maximal effect.
A short description of test [6]: Primary qHTS for inhibitors of nuclear receptor binding SET domain protein 2 (NSD2) in an RCH-ACV wild type WT cells (2C) (AID 1645877). Note: nearly all actives have a fitted effect of over 70% in size. Note: potency is the fitted concentration of half-maximal effect.
The target of test [7] is Glutathione peroxidase 1 (Homo sapiens) (UniProt P07203). Description: Primary qHTS Assay for Inhibitors of Recombinant Selenoprotein Glutathione Peroxidase 1 (GPX1) (AID 1845191). For activity, negative = inhibition: % is set by controls: 0 for no effect and ±100 for the full control effect. Note: nearly all actives have a fitted effect of over 65% in size. Note: potency is the fitted concentration of half-maximal effect. The gist of the method:
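Recombinant GPX1 (10 nM final) was preincubated with compound for 30 min at room temperature, then reacted with 1 mM GSH, 0.5 mM CHP, 0.5 mM NADPH and 100 nM glutathione reductase; NADPH fluorescence (340/450 nm) was read at 0 and 15 min.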

Test [8] can be described thus: qHTS drug screen for cell cycle checkpoint inhibitors in PARPi-resistant BRCA-mutant ovarian cancer cell lines. (AID 1963452; calls by dose curve). To be noted: PEO1/OlaR viability, CellTiter-Glo luminescence, 96 h, stronger effect = lower value. The essentials: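 PEO1, PEO4 and PEO1/OlaR ovarian cancer cells, 600 per well, exposed 96 h at 37C to a dilution series. Viability read by CellTiter-Glo luminescence, normalized to DMSO and empty wells; activity summarized as Z-AUC.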

The target in test [9] is Lysosomal acid glucosylceramidase (Homo sapiens) (UniProt P04062). The experiment in a line: Glucocerebrosidase-p2 (AID 348; in the data active = potency below about 10 µM; note: potency is the fitted concentration of half-maximal effect). To be noted: purified GBA, blue fluorogenic substrate, 40 min. The gist of the method:
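Compounds titrated from 0.6 nM upwards against 0.2 nM enzyme in pH 5.9 citric acid/KH2PO4, taurocholate, tween-20; blue fluorogenic substrate 80 uM, 40 min room temperature, stopped and read Ex 365/Em 440 for AC50.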

Test [10] concerns the target Cytochrome P450 1A2 (Homo sapiens) (UniProt P05177). The experiment in a line: p450-cyp1a2 (AID 410; calls by dose curve; note: potency is the fitted concentration of half-maximal effect). The essentials:
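20nM CYP1A2 with 100uM Luciferin-ME (at Km) in 100mM KPO4; compound preincubated 10 min, NADPH regeneration added, 60 min at room temperature. Luciferin quantified by luminescence after detection reagent; normalized to 57 uM furafylline.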

Test [11] is described as follows: NFAT Signaling Pathway (AID 444; active = well fitted curve in either direction with a large enough effect, not every such curve was filed as active;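 note: carbachol stimulus at about its EC50 of 1 µM final; % is set by controls: 0 for no effect and ±100 for the full control effect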). To be noted: Jurkat NFAT-bla M1, carbachol, beta-lactamase ratio, 5 h; at 7.69 µM (top of the series). The gist of the method:
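Jurkat cells carrying an NFAT-driven β-lactamase reporter and co-transfected muscarinic M1 receptor were treated with compound plus carbachol (1 uM final, an EC50 level) for 5 h at 37 °C. CCF4 loading followed for 1 h at RT; 460/530 nm ratio gave %activity.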

A short description of test [12]: Stat Signaling Pathway (AID 446; active = well fitted curve in either direction with a large enough effect, not every such curve was filed as active;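 note: ME-180 cervical cancer cells given 40 pM IL-6 alongside compound; SIE-controlled beta-lactamase reporter measured as 460/530 nm FRET emission ratio; % is set by controls: 0 for no effect and ±100 for the full control effect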). The following applies: ME-180 SIE beta-lactamase reporter, IL-6 stimulated, 5 h; at 7.69 µM (top of the series). The essentials:
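Reporter line: ME-180 cervical carcinoma, SIE-beta-lactamase. Treatment: compound with 40 pM IL-6, 5 hrs, 37 C, in low-serum OPTI-MEM with 10 mM HEPES pH 7.3. Detection: 460/530 nm fluorescence.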

Test [13] deals with Glucocorticoid receptor (Homo sapiens) (UniProt P04150). Description: GR-GFP Redistribution (AID 450;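 active = compounds whose dose series gives a full or clear partial fitted curve of increased nuclear translocation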; note: potency is the fitted concentration of half-maximal effect). To be noted: U2OS GR-GFP nuclear translocation, laser cytometry, 2 h.
Chain of Glucocorticoid receptor (Homo sapiens) (P04150 whole entry, looked up, the tested form may be a part): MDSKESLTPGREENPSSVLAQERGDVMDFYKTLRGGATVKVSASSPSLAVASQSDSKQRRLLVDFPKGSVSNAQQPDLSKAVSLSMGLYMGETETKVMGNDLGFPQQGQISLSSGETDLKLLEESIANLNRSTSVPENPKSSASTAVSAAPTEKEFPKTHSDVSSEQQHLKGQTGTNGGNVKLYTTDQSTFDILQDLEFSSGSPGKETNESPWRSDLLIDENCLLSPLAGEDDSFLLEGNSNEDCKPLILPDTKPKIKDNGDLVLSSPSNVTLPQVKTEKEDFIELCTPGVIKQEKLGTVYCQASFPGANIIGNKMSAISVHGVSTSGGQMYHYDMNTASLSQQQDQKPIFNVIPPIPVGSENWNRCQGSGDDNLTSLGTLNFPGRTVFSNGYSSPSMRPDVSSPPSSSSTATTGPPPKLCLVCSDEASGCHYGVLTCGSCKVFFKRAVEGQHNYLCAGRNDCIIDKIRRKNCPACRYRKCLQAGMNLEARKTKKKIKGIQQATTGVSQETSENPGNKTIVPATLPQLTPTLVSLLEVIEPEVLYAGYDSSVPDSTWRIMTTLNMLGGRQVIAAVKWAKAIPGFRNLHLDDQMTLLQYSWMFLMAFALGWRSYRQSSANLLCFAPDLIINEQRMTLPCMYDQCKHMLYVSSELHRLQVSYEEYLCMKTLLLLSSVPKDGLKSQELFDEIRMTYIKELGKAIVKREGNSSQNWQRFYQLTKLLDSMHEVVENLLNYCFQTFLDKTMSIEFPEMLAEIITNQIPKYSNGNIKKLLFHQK
Test [14] shares this target. The experiment in a line: GR-EFC Redistribution (AID 451; calls by dose curve; note: potency is the fitted concentration of half-maximal effect). To be noted: CHO-K1 GR-EFC translocation, beta-gal luminescence, 2 h. The essentials: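 CHO-K1 cells stably expressing nuclear-localized β-gal enzyme acceptor and GR fused C-terminally to the enzyme donor fragment; ligand-driven nuclear translocation restores β-gal by complementation. Compounds titrated up to 46 uM final, 2 h at 37 °C; luminescence read.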

Test [15] has as its target Cytochrome P450 3A4 (Homo sapiens) (UniProt P08684). Description: qHTS Assay for Inhibitors and Substrates of Cytochrome P450 3A4 (AID 884). Note: % is set by controls: 0 for no effect and ±100 for the full control effect; nearly all actives have a fitted effect of over 50% in size. The gist of the method: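 20 nM human CYP3A4 with 25 uM Luciferin-PPXE (at KM) in 200 mM KPO4, preincubated 10 min with compound; NADPH regeneration started a 60 min RT reaction. Luciferin detected by luminescence, normalized to 57 uM ketoconazole as full inhibition.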

Test [16] concerns the target Cytochrome P450 2D6 (Homo sapiens) (UniProt P10635). The experiment in a line: qHTS Assay for Inhibitors and Substrates of Cytochrome P450 2D6 (AID 891). Note: potency is the fitted concentration of half-maximal effect; nearly all actives have a fitted effect of over 60% in size. The gist of the method:
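Human CYP2D6 (5 nM) with 30 uM Luciferin-ME EGE (at Km) in 100 mM KPO4, compound preincubated 10 min, then NADPH regeneration system for 60 min at room temperature. Luciferin read by luminescence; normalized to 1.43 uM quinidine.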

For test [17], the target named is Cytochrome P450 2C19 (Homo sapiens) (UniProt P33261). The experiment in a line: qHTS Assay for Inhibitors and Substrates of Cytochrome P450 2C19 (AID 899). Note: potency is the fitted concentration of half-maximal effect; nearly all actives have a fitted effect of over 60% in size. The gist of the method:
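Human CYP2C19 (5nM) with Luciferin-H EGE at 10uM (its KM) in 50mM KPO4 was preincubated with compound for 10 min at 37C. NADPH regeneration started a 60 min 37C reaction. Luciferin was read by luminescence, normalized to 57uM ketoconazole.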

A short description of test [18]: Confirmation and Secondary Assay for Modulators of Hemoglobin Beta Chain Splicing at IVS2 654 locus (AID 910).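 Note: per-well total GFP intensity by laser scanning cytometry after 2-day treatment; % of control where 0% means no effect.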 The gist of the method: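 HeLa cells stably carrying EGFP interrupted by mutant beta-globin IVS2-654 intron (CMV-driven) were treated with compound for 2 days at 37C; corrected splicing was scored as total peak GFP intensity per well (488 nm excitation, 500-520 nm emission).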

A short description of test [19]: Confirmation and Secondary Assay for Modulators of Hemoglobin Beta Chain Splicing at IVS2 705 locus (AID 930).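 Note: HeLa cells stably expressing the EGFP-705 splicing reporter; GFP fluorescence per well restored by corrected splicing of the IVS2-705 intron in EGFP; % of control where 0% means no effect.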 The essentials: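 Splice-correction reporter: EGFP cDNA split by beta-globin intron 2 bearing the 705 mutation, stably in HeLa. Compound incubation 2 days, 37C; fluorescent objects 5-250 µm summed per well.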
Test [20] is described as follows: qHTS Assay for Lipid Storage Modulators (AID 1519; calls by dose curve). To be noted: Drosophila S3 cells, BODIPY lipid droplet/cell ratio, laser cytometry, cells loaded with oleic acid. The essentials: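 Cells seeded at 5,000 per well were treated with compounds over a concentration series and loaded with oleic acid (400 uM, as added). Lipid droplet fluorescence (488 nm excitation, 500-530 nm channel) was read by laser-scanning cytometry and normalized to 20 uM Triacsin C.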

Test [21] deals with Ubiquitin carboxyl-terminal hydrolase 1 (Homo sapiens) (UniProt O94782). Description: Inhibitors of USP1/UAF1: Pilot qHTS (AID 504865).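 Note: rhodamine fluorescence freed from ubiquitin-rhodamine substrate followed over time; top concentration of the series differs between compounds; % is set by controls: 0 for no effect and ±100 for the full control effect; nearly all actives have a fitted effect of over 35% in size.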 The essentials: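 1nM USP1/UAF1 + cpd, 15 min RT; start w/ Ub-Rho 150nM final; kinetic FL 480/540 nm, 6 reads q60 s. Buffer 50mM HEPES pH 7.8, 0.5mM EDTA, 1mM TCEP, 0.01% Tween-20, 0.1 mg/ml BSA.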
Chain of Ubiquitin carboxyl-terminal hydrolase 1 (Homo sapiens) (O94782 whole entry, looked up): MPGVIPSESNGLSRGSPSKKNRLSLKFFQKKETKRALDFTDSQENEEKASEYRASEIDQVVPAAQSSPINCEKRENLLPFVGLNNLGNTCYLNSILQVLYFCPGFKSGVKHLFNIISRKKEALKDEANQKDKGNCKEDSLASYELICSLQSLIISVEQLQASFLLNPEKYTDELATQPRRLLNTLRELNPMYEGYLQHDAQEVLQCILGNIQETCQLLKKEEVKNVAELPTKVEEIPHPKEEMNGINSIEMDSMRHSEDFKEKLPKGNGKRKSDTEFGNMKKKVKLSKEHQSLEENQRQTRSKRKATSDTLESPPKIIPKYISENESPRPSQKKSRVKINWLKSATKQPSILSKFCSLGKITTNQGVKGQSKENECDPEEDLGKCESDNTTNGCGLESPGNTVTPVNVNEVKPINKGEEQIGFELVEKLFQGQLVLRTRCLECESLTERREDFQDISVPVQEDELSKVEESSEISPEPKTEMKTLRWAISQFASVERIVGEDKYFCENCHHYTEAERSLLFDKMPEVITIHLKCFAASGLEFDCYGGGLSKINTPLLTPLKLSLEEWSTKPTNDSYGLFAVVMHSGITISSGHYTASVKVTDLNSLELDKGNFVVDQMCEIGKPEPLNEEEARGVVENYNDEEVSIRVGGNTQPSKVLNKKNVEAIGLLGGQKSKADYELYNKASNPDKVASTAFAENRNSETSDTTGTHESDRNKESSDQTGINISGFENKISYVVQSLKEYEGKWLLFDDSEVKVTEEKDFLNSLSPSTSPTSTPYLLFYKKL
Test [22] concerns the target Cytochrome P450 3A4 (Homo sapiens) (UniProt P08684). The experiment in a line: qHTS Assay for Activators of Cytochrome P450 3A4 (AID 885). Note: nearly all actives have a fitted effect of over 65% in size. The gist of the method: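 Signal was normalized against complete inhibition by 57 uM ketoconazole. The reaction used 20nM CYP3A4 with 25uM Luciferin-PPXE, 10-min compound preincubation and a 60-min NADPH-supported step at RT.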
In test [23] the test system is Zika virus NS2B-NS3 protease. The experiment in a line: Primary screen GU AMC qHTS for Zika virus inhibitors (AID 1347154).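 Note: 0% = no-inhibitor control and -100% = no-enzyme control; nearly all actives have a fitted effect of over 70% in size.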 The essentials:
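Unlinked Zika NS2B hydrophilic domain/NS3 protease domain noncovalent complex (25 nM final) in 10 mM Tris-HCl pH 8.0, 0.01% Tween 20, with AMC peptide substrate. Fluorescence (ex 340, em 450 nm) change over 15 min, room temperature; percent inhibition fitted to 4-parameter Hill equation.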

Test [24] can be described thus: Primary qHTS for small molecule stabilizers of the endoplasmic reticulum resident proteome: Secreted ER Calcium Modulated Protein (SERCaMP) assay (AID 1508630). Note: % is set by controls: 0 for no effect and ±100 for the full control effect. The gist of the method: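 GLuc-SERCaMP-expressing SH-SY5Y cells, pretreated 16 h with compound, are challenged with thapsigargin to empty ER calcium stores; after 4 h, coelenterazine is added directly to the medium and luminescence is imaged.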

The target in test [25] is N-terminal Xaa-Pro-Lys N-methyltransferase 1 (Homo sapiens) (UniProt Q9BV86). Description: Confirmatory qHTS for Inhibitors of N-terminal methyltransferase 1 (NTMT1): MTaseGlo Assay (AID 1645874). Note: potency is the fitted concentration of half-maximal effect; nearly all actives have a fitted effect of over 65% in size. The gist of the method: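 qHTS format: NTMT1 125 nM, SAM 100 uM, peptide SPKRIA 1 uM final; 15 min compound preincubation, 30 min reaction at room temperature. MTase-Glo luminescence.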
Chain of N-terminal Xaa-Pro-Lys N-methyltransferase 1 (Homo sapiens) (Q9BV86 whole entry, looked up): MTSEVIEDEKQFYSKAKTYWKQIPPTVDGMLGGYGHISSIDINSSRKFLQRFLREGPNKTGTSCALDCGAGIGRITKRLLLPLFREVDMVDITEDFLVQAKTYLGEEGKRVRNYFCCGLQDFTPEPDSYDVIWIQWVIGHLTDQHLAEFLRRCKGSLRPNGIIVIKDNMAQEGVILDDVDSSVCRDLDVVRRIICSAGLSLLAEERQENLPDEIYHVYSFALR

Results filed as inconclusive are left out. Where a structure was tested more than once in an assay, its records may differ in their call. Calls of active or inactive are those of the source. Unless noted, calls come from the whole dose curve; as a rule, active = well fitted curve in the direction sought with a large enough effect; inconclusive = small, poorly fitted or top-dose-only effect, or another doubt; inactive = no such curve, though single readings can be large; an effect the other way counts as inactive or inconclusive. Bounds are passed on as bounds.

Chain of Glutathione peroxidase 1 (Homo sapiens) (P07203 whole entry, looked up): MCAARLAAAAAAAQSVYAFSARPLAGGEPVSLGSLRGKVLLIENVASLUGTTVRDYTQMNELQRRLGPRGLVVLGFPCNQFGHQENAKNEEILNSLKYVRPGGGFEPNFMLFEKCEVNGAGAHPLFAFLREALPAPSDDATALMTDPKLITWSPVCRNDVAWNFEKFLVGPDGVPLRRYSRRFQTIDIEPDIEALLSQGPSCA
Chain of Cytochrome P450 3A4 (Homo sapiens) (P08684 whole entry, looked up): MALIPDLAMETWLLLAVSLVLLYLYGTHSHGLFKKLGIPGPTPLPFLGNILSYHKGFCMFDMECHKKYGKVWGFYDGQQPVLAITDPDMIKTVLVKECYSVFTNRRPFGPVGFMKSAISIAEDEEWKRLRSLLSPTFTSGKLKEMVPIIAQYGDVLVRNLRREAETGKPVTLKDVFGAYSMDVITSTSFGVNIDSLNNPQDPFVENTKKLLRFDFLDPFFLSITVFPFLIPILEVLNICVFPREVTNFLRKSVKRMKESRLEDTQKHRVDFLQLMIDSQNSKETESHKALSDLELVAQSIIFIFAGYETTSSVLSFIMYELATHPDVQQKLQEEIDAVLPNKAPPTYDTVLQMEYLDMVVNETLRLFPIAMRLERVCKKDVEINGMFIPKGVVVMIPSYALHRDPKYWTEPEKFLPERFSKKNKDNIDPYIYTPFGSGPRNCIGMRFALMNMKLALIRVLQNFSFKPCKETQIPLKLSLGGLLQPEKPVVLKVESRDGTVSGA
Chain of Cytochrome P450 2D6 (Homo sapiens) (P10635 whole entry, looked up): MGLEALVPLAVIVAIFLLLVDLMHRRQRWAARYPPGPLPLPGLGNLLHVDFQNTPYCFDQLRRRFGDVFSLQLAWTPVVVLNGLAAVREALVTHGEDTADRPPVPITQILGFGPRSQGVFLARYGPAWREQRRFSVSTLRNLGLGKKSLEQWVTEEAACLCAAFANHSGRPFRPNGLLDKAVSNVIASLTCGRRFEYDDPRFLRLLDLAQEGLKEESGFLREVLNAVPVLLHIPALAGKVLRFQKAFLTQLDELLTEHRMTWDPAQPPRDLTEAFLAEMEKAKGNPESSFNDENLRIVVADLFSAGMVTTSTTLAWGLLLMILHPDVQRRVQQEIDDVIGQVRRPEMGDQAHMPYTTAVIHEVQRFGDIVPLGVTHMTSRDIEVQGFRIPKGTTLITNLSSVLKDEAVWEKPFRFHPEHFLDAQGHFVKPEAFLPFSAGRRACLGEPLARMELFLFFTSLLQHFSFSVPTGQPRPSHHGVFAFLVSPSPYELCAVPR
Chain of Lysosomal acid glucosylceramidase (Homo sapiens) (P04062 whole entry, looked up): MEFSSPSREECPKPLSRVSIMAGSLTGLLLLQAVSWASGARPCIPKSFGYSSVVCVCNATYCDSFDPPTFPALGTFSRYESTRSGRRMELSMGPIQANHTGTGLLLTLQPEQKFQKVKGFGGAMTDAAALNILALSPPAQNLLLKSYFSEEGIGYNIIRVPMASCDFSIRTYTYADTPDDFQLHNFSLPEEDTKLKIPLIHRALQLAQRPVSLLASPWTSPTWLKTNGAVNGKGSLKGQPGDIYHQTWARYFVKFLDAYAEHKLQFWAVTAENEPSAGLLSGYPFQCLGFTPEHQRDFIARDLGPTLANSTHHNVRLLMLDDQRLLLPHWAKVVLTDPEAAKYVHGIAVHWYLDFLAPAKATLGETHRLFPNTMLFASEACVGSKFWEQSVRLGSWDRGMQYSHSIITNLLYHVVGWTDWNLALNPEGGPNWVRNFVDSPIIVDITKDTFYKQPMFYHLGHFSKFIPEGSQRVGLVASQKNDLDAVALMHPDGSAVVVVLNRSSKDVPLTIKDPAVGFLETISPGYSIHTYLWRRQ
Chain of Tyrosine-protein kinase Yes (Homo sapiens) (P07947 whole entry, looked up): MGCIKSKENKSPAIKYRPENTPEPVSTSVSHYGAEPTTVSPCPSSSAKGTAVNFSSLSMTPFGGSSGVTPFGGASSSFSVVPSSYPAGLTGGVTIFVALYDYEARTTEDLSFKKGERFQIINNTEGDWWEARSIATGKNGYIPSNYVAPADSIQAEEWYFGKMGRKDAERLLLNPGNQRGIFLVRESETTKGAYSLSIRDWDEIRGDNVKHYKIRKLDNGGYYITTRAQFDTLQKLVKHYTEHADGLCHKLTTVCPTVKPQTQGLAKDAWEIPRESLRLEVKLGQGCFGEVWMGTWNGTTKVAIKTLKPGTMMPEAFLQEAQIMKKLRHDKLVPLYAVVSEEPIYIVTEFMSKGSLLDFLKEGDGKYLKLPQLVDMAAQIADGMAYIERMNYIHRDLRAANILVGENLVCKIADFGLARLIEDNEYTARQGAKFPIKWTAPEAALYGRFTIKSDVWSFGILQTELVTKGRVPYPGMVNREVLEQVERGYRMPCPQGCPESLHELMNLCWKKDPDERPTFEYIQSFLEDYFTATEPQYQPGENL
Chain of Cytochrome P450 2C19 (Homo sapiens) (P33261 whole entry, looked up): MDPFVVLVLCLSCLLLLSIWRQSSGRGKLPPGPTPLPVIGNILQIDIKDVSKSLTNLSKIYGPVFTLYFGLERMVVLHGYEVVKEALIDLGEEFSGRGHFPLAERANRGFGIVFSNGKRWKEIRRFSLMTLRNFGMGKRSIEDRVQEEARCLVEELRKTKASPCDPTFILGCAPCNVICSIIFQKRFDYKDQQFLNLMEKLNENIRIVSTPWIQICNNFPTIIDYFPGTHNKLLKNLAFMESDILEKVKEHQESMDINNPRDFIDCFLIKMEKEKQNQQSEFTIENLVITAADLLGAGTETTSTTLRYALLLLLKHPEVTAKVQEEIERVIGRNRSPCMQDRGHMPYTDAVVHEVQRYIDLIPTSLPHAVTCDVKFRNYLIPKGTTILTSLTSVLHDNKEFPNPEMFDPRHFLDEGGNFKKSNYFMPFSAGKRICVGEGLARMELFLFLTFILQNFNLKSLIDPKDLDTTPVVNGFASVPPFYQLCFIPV

With `COc1ccc(-c2oc3ncnc(N)c3c2-c2ccc(NC(=O)Nc3cc(C(F)(F)F)ccc3F)cc2)cc1`, the Potency was 1.04 µM (active) in test [1]; 4.61 µM (active) in [3]; 5.8 µM (active) in [4]; 6.51 µM (active) and inactive in [5]; 10.3 µM (active) and inactive in test [6]. In addition, the call in test [2] was inactive. Besides, in test [7], the Potency entry was “inactive”. Further, the Z-AUC in test [8] was 0.736 (inactive); in [8] (measured here: PEO1 parental Z-AUC) it was 0.865; in test [8] (measured here: PEO4 Z-AUC), 0.712.

For `Oc1cccc(-c2nc(N3CCOCC3)c3sccc3n2)c1`, the Potency in test [3] is 5.17 µM (active); in test [4], 4.61 µM (active); in test [5], 1.3 µM (active); in test [6], 1.16 µM (active). Further, the Potency result in test [7] was “inactive”.

Consider `Cc1cc(-c2ccc(/C=C3\SC(=Nc4ccc(Cl)c(C(=O)O)c4)NC3=O)o2)c([N+](=O)[O-])cc1C`, for which the Potency entry in test [3], in [4], in test [5] and in test [6] was “inactive” throughout. Further, the Potency in test [7] is 20.2 µM (active).

On to `c1csc(CNc2ncnc3ccc(-c4ccc5c(c4)OCO5)cc23)c1`, for which the Potency in test [9] is > 11.4 µM (inactive); in [10] it was 0.398 µM (active); in test [13] it was > 46 µM (inactive); in test [14], > 46 µM (inactive); in test [16], 0.398 µM (active); in [17] it was 3.98 µM (active). Besides, the Potency in test [3] is 11.6 µM (active). Further, the activity change, negative = inhibition in test [11] was 5.05% (inactive); in test [20] (at 57.5 µM (top of the series)), 9.51% (inactive). In addition, in test [12], the activity, negative = inhibition was -12.1% (inactive). Also, the Potency result in test [15], in test [21] and in [7] was “inactive” in each case. The compound was classed as inactive in test [18] and in test [19]. Also, the results for the max response in [20] (measured here: cell count channel max response) and in [20] (measured here: lipid channel max response) were 14.3% and 25.9%, respectively.

For `Cn1cc(C2=C(c3cn(CCCSC(=N)N)c4ccccc34)C(=O)NC2=O)c2ccccc21`, the Potency entry in [22], in [23] and in [24] was “inactive” each time. In addition, the Potency in test [3] was 5.17 µM (active); in [25] it was 6.02 µM (active); in [5], 1.46 µM (active); in test [6] it was 1.64 µM (active).
